# Source: the supplement of paper PMC8728848
# This is one part of a sample in which the strongest signals are shown more often than they occur.
# B1: EUL D1A first (Oryza sativa) (protein)
# chain: MFGFGHHHNQAPAAPSDPNQIFKIFCRANENYCLTVRDSAVVLAPVNPKDEHQHWFKDMRFSTKVKDGEGMPAFALVNKATGLAVKHSLGQSHPVKLVPFNPEYEDASVLWTESKDVGKGFRCIRMVNNTRLNLDAFHGDKDHGGVRDGTTVVLWEWCKGDNQSWKILPWGPEAHSSSPGAATILEQKLISEEDLNSAVDHHHHHH
# Experiments:
# Assay in all cases: glycan array binding signal (z-score within array); higher = stronger binding
# Conditions in all cases: glycan notation: IUPAC condensed, linker removed
# Fuc(a1-2)Gal(b1-3)GalNAc = target: Fuc(a1-2)Gal(b1-3)GalNAc
# Summary of the method: (§1)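 Arrays were curated from the Consortium for Functional Glycomics database, 3228 in total, and kept only where the protein sequence was available. Binding is expressed as a within-array Z-score. This score was averaged across arrays of the same protein sequence at different concentrations or buffers and across linkers, and negative values can be read as non-binding.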
# [1] = target: Fuc(a1-2)Gal(b1-3)GalNAc(b1-3)Gal(a1-4)Gal(b1-4)Glc
# Summary of the method: as §1
# [2] = target: Fuc(a1-2)Gal(b1-3)GlcNAc6S
# Summary of the method: as §1
# Fuc(a1-2)Gal(b1-4)GlcNAc = target: Fuc(a1-2)Gal(b1-4)GlcNAc
# Summary of the method: as §1
# [3] = target: Fuc(a1-2)Gal(b1-4)GlcNAc(b1-3)[Fuc(a1-3)[Gal(b1-4)]GlcNAc(b1-6)]Gal(b1-4)Glc
# Summary of the method: as §1
# [4] = target: Fuc(a1-2)Gal(b1-4)[Fuc(a1-3)]GlcNAc(b1-3)Gal(b1-4)[Fuc(a1-3)]GlcNAc(b1-3)Gal(b1-4)[Fuc(a1-3)]GlcNAc
# Summary of the method: as §1
# [5] = target: Fuc(a1-2)[Gal(a1-3)]Gal(b1-3)GlcNAc
# Summary of the method: as §1
# [6] = target: Fuc(a1-2)[Gal(a1-3)]Gal(b1-3)GlcNAc(b1-6)GalNAc
# Summary of the method: as §1
# [7] = target: Fuc(a1-2)[GalNAc(a1-3)]Gal(b1-4)GlcNAc(b1-2)Man(a1-3)[Fuc(a1-2)[GalNAc(a1-3)]Gal(b1-4)GlcNAc(b1-2)Man(a1-6)]Man(b1-4)GlcNAc(b1-4)[Fuc(a1-6)]GlcNAc
# Summary of the method: as §1
# [8] = target: Fuc(a1-2)[GalNAc(a1-3)]Gal(b1-4)GlcNAc(b1-3)Gal(b1-4)GlcNAc
# Summary of the method: as §1
# [9] = target: Fuc(a1-3)[Gal(b1-4)]GlcNAc(b1-2)Man
# Summary of the method: as §1
# Gal(a1-2)Gal = target: Gal(a1-2)Gal
# Summary of the method: as §1
# [10] = target: Gal(a1-3)Gal(b1-3)GlcNAc(b1-2)Man(a1-3)[Gal(a1-3)Gal(b1-3)GlcNAc(b1-2)Man(a1-6)]Man(b1-4)GlcNAc(b1-4)GlcNAc
# Summary of the method: as §1
# [11] = target: Gal(a1-3)Gal(b1-4)[Fuc(a1-3)]GlcNAc
# Summary of the method: as §1
# [12] = target: Gal(a1-4)Gal(b1-3)GlcNAc(b1-2)Man(a1-3)[Gal(a1-4)Gal(b1-3)GlcNAc(b1-2)Man(a1-6)]Man(b1-4)GlcNAc(b1-4)GlcNAc
# Summary of the method: as §1
# Gal(a1-4)Gal(b1-4)Glc = target: Gal(a1-4)Gal(b1-4)Glc
# Summary of the method: as §1
# Gal(b1-3)GalNAc = target: Gal(b1-3)GalNAc
# Summary of the method: as §1
# [13] = target: Gal(b1-3)GalNAc(a1-3)[Fuc(a1-2)]Gal(b1-4)Glc
# Summary of the method: as §1
# [14] = target: Gal(b1-3)GalNAc(b1-3)Gal(a1-4)Gal(b1-4)Glc
# Summary of the method: as §1
# [15] = target: Gal(b1-3)[GlcNAc(b1-6)]GalNAc
# Summary of the method: as §1
# [16] = target: Gal(b1-3)[Neu5Ac(b2-6)]GalNAc
# Summary of the method: as §1
# [17] = target: Gal(b1-4)GlcNAc(a1-6)Gal(b1-4)GlcNAc
# Summary of the method: as §1
# [18] = target: Gal(b1-4)GlcNAc(b1-2)Man(a1-3)[Gal(b1-4)GlcNAc(b1-2)Man(a1-6)]Man(b1-4)GlcNAc(b1-4)GlcNAc
# Summary of the method: as §1
# [19] = target: Gal(b1-4)GlcNAc(b1-2)Man(a1-3)[Gal(b1-4)GlcNAc(b1-2)Man(a1-6)][GlcNAc(b1-4)]Man(b1-4)GlcNAc(b1-4)[Fuc(a1-6)]GlcNAc
# Summary of the method: as §1
# [20] = target: Gal(b1-4)GlcNAc(b1-2)Man(a1-6)Man(b1-4)GlcNAc(b1-4)GlcNAc
# Summary of the method: as §1
# [21] = target: Gal(b1-4)GlcNAc(b1-2)[Gal(b1-4)GlcNAc(b1-4)]Man(a1-3)[GlcNAc(b1-4)][Gal(b1-4)GlcNAc(b1-2)Man(a1-6)]Man(b1-4)GlcNAc(b1-4)GlcNAc
# Summary of the method: as §1
# [22] = target: Gal(b1-4)GlcNAc(b1-2)[Gal(b1-4)GlcNAc(b1-6)]Man(a1-6)[Gal(b1-4)GlcNAc(b1-2)Man(a1-3)]Man(b1-4)GlcNAc(b1-4)GlcNAc
# Summary of the method: as §1
# [23] = target: Gal(b1-4)GlcNAc(b1-3)Gal(b1-4)GlcNAc(b1-3)Gal(b1-4)GlcNAc(b1-2)[Gal(b1-4)GlcNAc(b1-3)Gal(b1-4)GlcNAc(b1-3)Gal(b1-4)GlcNAc(b1-6)]Man(a1-6)[Gal(b1-4)GlcNAc(b1-3)Gal(b1-4)GlcNAc(b1-3)Gal(b1-4)GlcNAc(b1-2)Man(a1-3)]Man(b1-4)GlcNAc(b1-4)[Fuc(a1-6)]GlcNAc
# Summary of the method: as §1
# [24] = target: Gal(b1-4)GlcNAc(b1-3)Gal(b1-4)[Fuc(a1-3)]GlcNAc(b1-3)Gal(b1-4)[Fuc(a1-3)]GlcNAc
# Summary of the method: as §1
# [25] = target: Gal(b1-4)GlcNAc(b1-6)[Gal(b1-4)GlcNAc(b1-3)]GalNAc
# Summary of the method: as §1
# [26] = target: GalNAc(a1-3)GalNAc(b1-3)Gal(a1-4)Gal(b1-4)Glc
# Summary of the method: as §1
# [27] = target: GalNAc(b1-3)Gal(a1-6)Gal(b1-4)Glc
# Summary of the method: as §1
# GalNAc(b1-4)GlcNAc6S = target: GalNAc(b1-4)GlcNAc6S
# Summary of the method: as §1
# GalNAc3S(b1-4)GlcNAc3S = target: GalNAc3S(b1-4)GlcNAc3S
# Summary of the method: as §1
# GalNAc4S6S(b1-4)GlcNAc = target: GalNAc4S6S(b1-4)GlcNAc
# Summary of the method: as §1
# [28] = target: GlcNAc(b1-2)Man(a1-3)[GlcNAc(b1-2)Man(a1-6)]Man(b1-4)GlcNAc(b1-4)[Fuc(a1-6)]GlcNAc
# Summary of the method: as §1
# [29] = target: GlcNAc(b1-3)Gal(b1-4)GlcNAc(b1-2)[GlcNAc(b1-3)Gal(b1-4)GlcNAc(b1-6)]Man(a1-6)[GlcNAc(b1-3)Gal(b1-4)GlcNAc(b1-2)Man(a1-3)]Man(b1-4)GlcNAc(b1-4)GlcNAc
# Summary of the method: as §1
# [30] = target: GlcNAc(b1-3)Gal(b1-4)GlcNAc(b1-3)Gal(b1-4)GlcNAc(b1-3)Gal(b1-4)GlcNAc(b1-3)Gal(b1-4)GlcNAc(b1-2)Man(a1-3)[GlcNAc(b1-3)Gal(b1-4)GlcNAc(b1-3)Gal(b1-4)GlcNAc(b1-3)Gal(b1-4)GlcNAc(b1-3)Gal(b1-4)GlcNAc(b1-2)Man(a1-6)]Man(b1-4)GlcNAc(b1-4)[Fuc(a1-6)]GlcNAc
# Summary of the method: as §1
# [31] = target: GlcNAc(b1-3)[GlcNAc(b1-6)]Gal(b1-4)GlcNAc
# Summary of the method: as §1
# [32] = target: GlcNAc(b1-4)GlcNAc(b1-4)GlcNAc(b1-4)GlcNAc(b1-4)GlcNAc(b1-4)GlcNAc
# Summary of the method: as §1
# Man(a1-2)Man(a1-3)Man = target: Man(a1-2)Man(a1-3)Man
# Summary of the method: as §1
# [33] = target: Neu5Ac(a2-3)Gal(b1-3)GlcNAc(b1-3)Gal(b1-3)GlcNAc
# Summary of the method: as §1
# [34] = target: Neu5Ac(a2-3)Gal(b1-3)[GlcNAc(b1-6)]GalNAc
# Summary of the method: as §1
# [35] = target: Neu5Ac(a2-3)Gal(b1-4)GlcNAc(b1-3)Gal(b1-4)GlcNAc(b1-6)[Gal(b1-3)]GalNAc
# Summary of the method: as §1
# [36] = target: Neu5Ac(a2-3)Gal(b1-4)GlcNAc(b1-3)Gal(b1-4)[Fuc(a1-3)]GlcNAc
# Summary of the method: as §1
# [37] = target: Neu5Ac(a2-3)Gal(b1-4)GlcNAc(b1-6)[Gal(b1-3)]GalNAc
# Summary of the method: as §1
# [38] = target: Neu5Ac(a2-3)Gal(b1-4)[Fuc(a1-3)]GlcNAc(b1-3)GalNAc
# Summary of the method: as §1
# [39] = target: Neu5Ac(a2-3)[Neu5Ac(a2-6)]GalNAc
# Summary of the method: as §1
# [40] = target: Neu5Ac(a2-6)Gal(b1-4)GlcNAc(b1-2)Man(a1-6)[Man(a1-3)]Man(b1-4)GlcNAc(b1-4)GlcNAc
# Summary of the method: as §1
# Neu5Gc(a2-3)Gal(b1-4)Glc = target: Neu5Gc(a2-3)Gal(b1-4)Glc
# Summary of the method: as §1
# [41] = target: Neu5Gc(a2-3)Gal(b1-4)GlcNAc
# Summary of the method: as §1
binder,measurement,setting,value
B1,glycan array binding signal (z-score),Fuc(a1-2)Gal(b1-3)GalNAc,-0.658
same,glycan array binding signal (z-score),[1],2.66
same,glycan array binding signal (z-score),[2],3.74
same,glycan array binding signal (z-score),Fuc(a1-2)Gal(b1-4)GlcNAc,-0.369
same,glycan array binding signal (z-score),[3],2.74
same,glycan array binding signal (z-score),[4],0.387
same,glycan array binding signal (z-score),[5],0.384
same,glycan array binding signal (z-score),[6],-0.959
same,glycan array binding signal (z-score),[7],0.095
same,glycan array binding signal (z-score),[8],-0.61
same,glycan array binding signal (z-score),[9],3.34
same,glycan array binding signal (z-score),Gal(a1-2)Gal,-0.848
same,glycan array binding signal (z-score),[10],3.31
same,glycan array binding signal (z-score),[11],-0.411
same,glycan array binding signal (z-score),[12],2.2
same,glycan array binding signal (z-score),Gal(a1-4)Gal(b1-4)Glc,0.4
same,glycan array binding signal (z-score),Gal(b1-3)GalNAc,-0.735
same,glycan array binding signal (z-score),[13],-1.67
same,glycan array binding signal (z-score),[14],-0.207
same,glycan array binding signal (z-score),[15],-1.03
same,glycan array binding signal (z-score),[16],-1.15
same,glycan array binding signal (z-score),[17],1.94
same,glycan array binding signal (z-score),[18],3.09
same,glycan array binding signal (z-score),[19],-1.23
same,glycan array binding signal (z-score),[20],3.03
same,glycan array binding signal (z-score),[21],-1.53
same,glycan array binding signal (z-score),[22],-1.05
same,glycan array binding signal (z-score),[23],2.45
same,glycan array binding signal (z-score),[24],-0.16
same,glycan array binding signal (z-score),[25],-0.802
same,glycan array binding signal (z-score),[26],-0.059
same,glycan array binding signal (z-score),[27],-2.32
same,glycan array binding signal (z-score),GalNAc(b1-4)GlcNAc6S,-0.411
same,glycan array binding signal (z-score),GalNAc3S(b1-4)GlcNAc3S,-0.185
same,glycan array binding signal (z-score),GalNAc4S6S(b1-4)GlcNAc,0.534
same,glycan array binding signal (z-score),[28],3.11
same,glycan array binding signal (z-score),[29],1.95
same,glycan array binding signal (z-score),[30],2.06
same,glycan array binding signal (z-score),[31],6.85
same,glycan array binding signal (z-score),[32],-0.541
same,glycan array binding signal (z-score),Man(a1-2)Man(a1-3)Man,0.615
same,glycan array binding signal (z-score),[33],0.506
same,glycan array binding signal (z-score),[34],0.405
same,glycan array binding signal (z-score),[35],0.24
same,glycan array binding signal (z-score),[36],-0.958
same,glycan array binding signal (z-score),[37],0.081
same,glycan array binding signal (z-score),[38],3.45
same,glycan array binding signal (z-score),[39],-0.451
same,glycan array binding signal (z-score),[40],-0.647
same,glycan array binding signal (z-score),Neu5Gc(a2-3)Gal(b1-4)Glc,-0.152
same,glycan array binding signal (z-score),[41],0.3
